The record followed here is PMC5540273 (PLoS ONE, 2017).

Test systems include DYRK1A; DYRK1B; DYRK2; EGFR; EIF2AK1; EPHA1; EPHA2; EPHA3.
Common to all, as to details: concentration: 1 μM, replicates: in singlicate; n = 1
The test system of another test is T1, DRAK1.
T1 construct: gene STK17A

The test system of a further test is T2, DRAK2.
T2 construct: gene STK17B
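Note: KINOMEscan kinase panel screen.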

On to `CC(=O)Nc1nc2cnc(Nc3cc(NC(=O)c4cccc(CCC#N)c4)ccc3C)nc2s1`, for which the “%Inh” value is 0% in the test on DRAK1; 0% in the test with DRAK2; 0% in the test on DYRK1A; 42% with DYRK1B; 0% in the test on DYRK2; 6% in the test on EGFR. Also, the “%Inh” value came out at 21% in the test with EIF2AK1, 0% in the test on EPHA1, 34% in the test on EPHA2 and 0% with EPHA3.

Regarding `COc1ccc(Nc2nccc(NCCNC(=O)Nc3ccccc3F)n2)cc1` [GSK1379901], the “%Inh” value with DRAK1 is recorded as 2%; in the test with DRAK2, 0%; in the test on DYRK1A it was 19%; in the test on DYRK1B, 0%; in the test with DYRK2, 6%; with EGFR, 20%. Further, the “%Inh” value is reported as 10% with EIF2AK1, 33% in the test with EPHA1, 25% in the test with EPHA2 and 0% with EPHA3.

As for `Cc1csc(-c2nc(Nc3ccncc3)c3ccccc3n2)n1` [GW869640], the “%Inh” value in the test with DRAK1 was 10%; in the test on DRAK2, 0%; in the test with DYRK1A, 18%; in the test on DYRK1B, 0%; in the test with DYRK2, 29%; in the test on EGFR it was 1%. Also, the “%Inh” value in the test with EIF2AK1 stood at 14%; in the test on EPHA1, 0%; in the test on EPHA2 it was 0%; in the test on EPHA3, 30%.

On to `Cl.Oc1ccc(-c2nc(-c3ccccc3)[nH]c2-c2ccncc2)cc1` [SB-428218], for which the “%Inh” value in the test on DRAK1 is 0%; in the test with DRAK2 it was 0%; with DYRK1A, 17%; in the test on DYRK1B it was 0%; in the test with DYRK2 it was 0%; in the test on EGFR it was 31%. Moreover, the “%Inh” value with EIF2AK1 is listed as 5%; in the test with EPHA1, 55%; in the test on EPHA2, 1%; with EPHA3 it was 0%.

Turning to `O=C(Nc1n[nH]c2nc(-c3nccs3)c(Br)cc12)C1CC1` [SB-742251], the “%Inh” value is on record as 0% in the test with DRAK1; 0% in the test on DRAK2; 30% in the test with DYRK1A; 0% in the test on DYRK1B; 36% in the test with DYRK2; 0% in the test on EGFR. The “%Inh” value with EIF2AK1 was found to be 1%; in the test on EPHA1, 0%; in the test with EPHA2, 0%; with EPHA3 it was 0%.

Regarding `CCCc1ccc(S(=O)(=O)NC2CCN(c3ccnc(Nc4ccc(F)cc4)n3)C2)cc1` (stereo not drawn) [GSK1379715], the “%Inh” value came out at 0% with DRAK1; 0% in the test with DRAK2; 23% in the test with DYRK1A; 0% in the test with DYRK1B; 0% in the test on DYRK2; 0% with EGFR. Moreover, the “%Inh” value with EIF2AK1 is recorded as 12%; with EPHA1 it was 8%; in the test with EPHA2, 12%; with EPHA3 it was 0%.

Turning to `COc1ccccc1-c1ccc2c(NC(=O)C3CC3)n[nH]c2n1` [SB-711239], the “%Inh” value is given as 5% in the test on DRAK1; 0% in the test on DRAK2; 12% in the test on DYRK1A; 16% in the test with DYRK1B; 2% in the test with DYRK2; 2% in the test on EGFR. The “%Inh” value with EIF2AK1 amounted to 0%; in the test on EPHA1, 0%; with EPHA2 it was 18%; in the test on EPHA3, 0%.

For `COc1ccc(Nc2nccc(-c3cccc(NC(=O)c4cc5cc(F)ccc5[nH]4)c3)n2)cc1` [GSK1229782], the “%Inh” value was determined as 24% with DRAK1; 0% in the test on DRAK2; 5% in the test on DYRK1A; 25% with DYRK1B; 12% with DYRK2; 22% in the test with EGFR. For the same compound, the “%Inh” value was found to be 10% in the test with EIF2AK1, 56% in the test with EPHA1, 9% with EPHA2 and 35% in the test with EPHA3.

Take `Cc1ccc(NC(=O)Nc2cccc(Cl)c2)cc1-c1ccc(C(=O)Nc2ccncc2)cc1` [GSK1398468]: the “%Inh” value in the test with DRAK1 was 0%; with DRAK2, 0%; in the test on DYRK1A, 1%; in the test with DYRK1B, 21%; in the test with DYRK2 it was 0%; in the test with EGFR it was 24%. The “%Inh” value in the test on EIF2AK1 came to 0%; with EPHA1, 6%; in the test on EPHA2, 3%; in the test on EPHA3, 0%.

Turning to `O=C1NC(=O)C(N2CCc3ccccc32)=C1c1ccccc1Cl` [SB-373598], the “%Inh” value in the test with DRAK1 is 0%; with DRAK2, 0%; with DYRK1A, 18%; with DYRK1B it was 0%; with DYRK2 it was 6%; in the test on EGFR, 25%. In addition, the “%Inh” value was 0% in the test with EIF2AK1, 10% in the test on EPHA1, 27% in the test on EPHA2 and 12% with EPHA3.

With `COc1ccc(C2=C(Nc3cccc(C(=O)O)c3)C(=O)NC2=O)cc1` [SB-390765], the “%Inh” value came to 19% in the test with DRAK1; 7% with DRAK2; 9% in the test with DYRK1A; 0% in the test on DYRK1B; 20% in the test on DYRK2; 0% with EGFR. Besides, the “%Inh” value in the test with EIF2AK1 is on record as 11%; with EPHA1, 7%; in the test with EPHA2 it was 9%; in the test with EPHA3 it was 11%.

As for `CC(C)(C)c1ccc(C(=O)Nc2cn3cc(Cl)ccc3n2)cc1`, the “%Inh” value in the test on DRAK1 was found to be 5%; in the test with DRAK2, 20%; with DYRK1A, 47%; with DYRK1B, 65%; in the test with DYRK2, 0%; with EGFR, 0%. Also, the “%Inh” value with EIF2AK1 was found to be 0%; with EPHA1, 0%; in the test with EPHA2 it was 0%; in the test with EPHA3 it was 65%.

Turning to `Clc1cc(Cl)cc(Nc2ccnc(Nc3cc(Cl)cc(Cl)c3)n2)c1` [GSK175726], the “%Inh” value is listed as 0% in the test on DRAK1; 6% in the test with DRAK2; 0% with DYRK1A; 19% with DYRK1B; 0% with DYRK2; 38% with EGFR. Moreover, the “%Inh” value in the test on EIF2AK1 is 0%; with EPHA1 it was 54%; with EPHA2 it was 46%; with EPHA3, 21%.

Consider `CN1C(=O)C(Nc2ccc(Cl)c(C(=O)O)c2)=C(c2ccc(Cl)cc2)C1=O` [SB-404290], for which the “%Inh” value in the test on DRAK1 was 0%; in the test on DRAK2, 0%; in the test with DYRK1A, 2%; in the test on DYRK1B, 0%; in the test on DYRK2, 0%; with EGFR it was 0%. In addition, the “%Inh” value in the test with EIF2AK1 is reported as 0%; with EPHA1 it was 5%; with EPHA2 it was 0%; in the test on EPHA3 it was 18%.

Consider `COc1cc2ncnc(Nc3ccc4nc(-c5ccccc5)[nH]c4c3)c2cc1OC.Cl` [GW282450], for which the “%Inh” value in the test on DRAK1 is listed as 0%; in the test on DRAK2, 0%; in the test on DYRK1A, 13%; in the test on DYRK1B, 0%; with DYRK2, 19%; in the test on EGFR, 59%. Also, the “%Inh” value in the test with EIF2AK1 is on record as 6%; with EPHA1, 10%; with EPHA2, 0%; with EPHA3, 31%.

As for `COc1cc(Nc2nccc(N3CCC(NC(=O)Nc4cc(C)ccc4C)C3)n2)cc(OC)c1OC` (stereo not drawn) [GSK1379762], the “%Inh” value with DRAK1 came to 0%; in the test on DRAK2, 0%; with DYRK1A it was 25%; in the test on DYRK1B it was 16%; in the test with DYRK2, 19%; in the test with EGFR it was 63%. Also, the “%Inh” value in the test with EIF2AK1 was 0%; with EPHA1 it was 22%; with EPHA2 it was 8%; with EPHA3, 0%.

As to `NC(=O)c1nnc2ccccc2c1N`, the “%Inh” value in the test with DRAK1 is on record as 41%; with DRAK2 it was 33%; with DYRK1A, 29%; with DYRK1B, 16%; with DYRK2, 39%; in the test on EGFR, 0%. The “%Inh” value with EIF2AK1 came to 0%; in the test with EPHA1, 14%; in the test on EPHA2, 10%; in the test on EPHA3, 0%.

Turning to `Cc1cccc(-c2nc(C)cc(Nc3ccncc3)n2)n1` [GSK257997], the “%Inh” value with DRAK1 is listed as 12%; with DRAK2, 0%; in the test on DYRK1A it was 6%; in the test with DYRK1B it was 13%; with DYRK2, 14%; in the test with EGFR it was 30%. Moreover, the “%Inh” value in the test with EIF2AK1 amounted to 0%; in the test with EPHA1, 0%; in the test with EPHA2, 9%; in the test with EPHA3 it was 0%.
